Data: ChEMBL document CHEMBL4513135, “CO-ADD screening of IQOG CSIS (Spain) compounds”
Where “and” joins values, the source holds several entries; their conditions need not be identical. Equal entries are not always repeated. Measured potencies and affinities stand elsewhere.

Columns and labels:
[1] = tested on: Klebsiella pneumoniae; details: Concentration 32 ug.mL-1, ASSAY_TEST Inhibition of Bacterial Growth, detection method Absorption (OD600), MEDIA CAMHB, plate type 384well, NBS, CORNING #3640, time 18 hr
[2] = tested on: Candida albicans; details: 32 ug/mL
[3] = tested on: Cryptococcus neoformans; details: Concentration 32 ug.mL-1, ASSAY_TEST Inhibition of Fungal Growth, detection method Resazurin, Absorption (OD600-OD570), plate type 384well, NBS, CORNING #3640

COc1ccc2c(c1)cc(CN)n2C
Inhibition [1]: 13.36%
Inhibition [2]: 2.3%
Inhibition [3]: -4.4%

Cn1c(C(=O)NCc2ccccc2)cc2cc(OCCCC3CCN(Cc4ccccc4)CC3)ccc21
Inhibition [1]: 8.4%
Inhibition [2]: 1.62%
Inhibition [3]: -77.02%

N#Cc1cc2c(N)n[nH]c2nc1N
Inhibition [1]: 6.95%
Inhibition [2]: 0.04%
Inhibition [3]: -4.92%

COc1ccc(C2c3c(ccc4ccccc34)OC(=NBr)C2(Br)C#N)cc1OC (configuration not stated)
Inhibition [1]: 4.11%
Inhibition [2]: 18%
Inhibition [3]: -72.67%

C=C1CN(C)c2c(C#N)cc(C#N)c(=N)n21
Inhibition [1]: 9.83%
Inhibition [2]: 2.03%
Inhibition [3]: -52.46%

CC(=NNC(N)=O)c1c[nH]c2ccccc12
Inhibition [1]: 10.53%
Inhibition [2]: 5.46%
Inhibition [3]: -5.64%

Cc1ccc(/C=N/NC(=O)c2c[nH]c3ccccc23)cc1
Inhibition [1]: 10.41%
Inhibition [2]: 1.17%
Inhibition [3]: -0.49%

C#CCN(C)c1nc(OC)c(C#N)cc1C#N
Inhibition [1]: 1.2%
Inhibition [2]: 2.65%
Inhibition [3]: -43.21%

C#CCNc1nc(Cl)c(C#N)c(-c2ccccc2)c1C#N
Inhibition [1]: -23.73%
Inhibition [2]: 1.27%
Inhibition [3]: -7.07%

COc1ccc2cc(C=O)c(Cl)nc2c1
Inhibition [1]: 1.14%
Inhibition [2]: 6.08%
Inhibition [3]: 26.83%

CCOC(=O)c1cc2cc(OCc3ccccc3)ccc2[nH]1
Inhibition [1]: 6.66%
Inhibition [2]: 1.86%
Inhibition [3]: -3.27%

C#CCN(C)Cc1cc2cc(OCCCC3CCN(C(=O)OC(C)(C)C)CC3)ccc2n1C
Inhibition [1]: -9.9%
Inhibition [2]: 1.82%
Inhibition [3]: -6.45%

Cc1ccc2nc(Cl)c(/C=N/NCc3ccccc3)cc2c1
Inhibition [1]: 7.66%
Inhibition [2]: 14.7%
Inhibition [3]: -3.59%

N#Cc1cc2c(N)c3c(nc2nc1Cl)CCN(Cc1ccccc1)C3
Inhibition [1]: 13.32%
Inhibition [2]: 2.4%
Inhibition [3]: -88.69%

N#CC1(Br)C(=N)Oc2ccc3ccccc3c2C1c1ccccc1 (configuration not stated)
Inhibition ([1]; 32 ug/mL): 8.56% and 13.61%
Inhibition [2]: 5.08% and 2.03%
Inhibition ([3]; 32 ug/mL): -52.48% and -41.25%

O=C(NNCCc1ccccc1)c1cc2ccccc2[nH]1
Inhibition [1]: 0.93%
Inhibition [2]: -1.59%
Inhibition [3]: -3.77%

N#Cc1c(N)nc(N2CCCCC2)c(C#N)c1-c1ccccc1
Inhibition [1]: 2.6%
Inhibition [2]: 1.97%
Inhibition [3]: -31.47%

N#Cc1c(N)nc(N2CCOCC2)c(C#N)c1-c1ccccc1
Inhibition [1]: 3.68%
Inhibition [2]: 1.23%
Inhibition [3]: -3.16%

Cc1ccc(C2CC2(N)C(=O)O)cc1.Cl (configuration not stated)
Inhibition [1]: 13.97%
Inhibition [2]: 1.46%
Inhibition [3]: -7.69%

CC1Cc2c(Br)nc3nc4c(c(N)c3c2NC1=O)CCCC4 (configuration not stated)
Inhibition [1]: 20.62%
Inhibition [2]: -0.9%
Inhibition [3]: -91.63%

CC(C)CC(C)NNC(=O)c1cc2ccccc2[nH]1 (configuration not stated)
Inhibition [1]: -2.7%
Inhibition [2]: -0.37%
Inhibition [3]: -6.14%

N#Cc1c(N)nc2[nH]nc(N)c2c1-c1ccccc1
Inhibition [1]: 17.63%
Inhibition [2]: 0.49%
Inhibition [3]: -62.75%

COC1=C(C#N)CCC(=O)N1
Inhibition [1]: 12.74%
Inhibition [2]: 0.89%
Inhibition [3]: -77.28%

CCOC(=O)C1=C(C)OC(N)=C(C#N)C1c1ccc(OC)cc1 (configuration not stated)
Inhibition [1]: 14.63%
Inhibition [2]: 2.59%
Inhibition [3]: -5.46%

O=C(O)c1cc2ccccc2[nH]1 [INDOLE-2-CARBOXYLIC ACID]
Inhibition [1]: 1.67%
Inhibition [2]: 26.2%
Inhibition [3]: -9.27%

CC#CCN(Cc1ccccc1)c1nc(N)c(C#N)c(-c2ccccc2)c1C#N
Inhibition [1]: -4.62%
Inhibition [2]: 3.12%
Inhibition [3]: -26%

N#CCC(=C(C#N)C#N)c1ccccc1
Inhibition [1]: 11.23%
Inhibition [2]: 5.35%
Inhibition [3]: -3.99%

Cl.NC1(C(=O)O)CC1c1ccccc1 (configuration not stated)
Inhibition [1]: 9.92%
Inhibition [2]: 1.66%
Inhibition [3]: -5.74%

CN(C)c1cccc(C(=O)c2cccc(N(C)C)c2)c1
Inhibition [1]: 6.77%
Inhibition [2]: -0.28%
Inhibition [3]: -8.01%

O=c1oc2cc(O)ccc2cc1-c1ccccc1
Inhibition [1]: 3.33%
Inhibition [2]: -0.21%
Inhibition [3]: -4.62%

CC(C)C(=O)N/N=C/c1c[nH]c2ccccc12
Inhibition [1]: 19.59%
Inhibition [2]: -0.11%
Inhibition [3]: -5.03%

CC(C)(C)OC(=O)Nc1ncccc1Br
Inhibition [1]: 19.74%
Inhibition [2]: 1.17%
Inhibition [3]: -55.01%

Cn1c(C(=O)N2CCOCC2)cc2cc(OCCCC3CCN(Cc4ccccc4)CC3)ccc21
Inhibition [1]: 2.68%
Inhibition [2]: 1.38%
Inhibition [3]: -96.05%

N#Cc1cc(C#N)c(NCCCC2CCN(Cc3ccccc3)CC2)nc1N
Inhibition [1]: 10.46%
Inhibition [2]: 0.89%
Inhibition [3]: -57.65%

C#CC[n+]1ccccc1N.[Br-]
Inhibition [1]: -10.26%
Inhibition [2]: 1.82%
Inhibition [3]: -3.96%

O=C(N/N=C/c1c[nH]c2ccccc12)c1ccc(Cl)cc1
Inhibition [1]: 14.79%
Inhibition [2]: 0.77%
Inhibition [3]: -0.09%

Nc1c2c(nc3c1CC(c1c(Cl)cccc1Cl)C(=O)N3)CCCC2 (configuration not stated)
Inhibition [1]: 0.93%
Inhibition [2]: -0.19%
Inhibition [3]: -92.02%

c1ccc(-c2nc3c4cnn(-c5ccccc5)c4ncn3n2)cc1
Inhibition [1]: 10.22%
Inhibition [2]: -0.93%
Inhibition [3]: -6.06%

COC(=O)C(C#N)=Cc1ccccc1
Inhibition [1]: 12.71%
Inhibition [2]: 3.86%
Inhibition [3]: -2.58%

O=C(N/N=C/c1ccc([N+](=O)[O-])cc1)c1cc2ccccc2[nH]1
Inhibition [1]: 7.41%
Inhibition [2]: 0.87%
Inhibition [3]: -3.37%

COc1ccc(C2c3c(ccc4ccccc34)OC(=N)C2(Br)C#N)cc1OC (configuration not stated)
Inhibition [1]: 2.61%
Inhibition [2]: 7.63%
Inhibition [3]: -66.17%

COc1nc2ccccc2cc1C=O
Inhibition [1]: -3.66%
Inhibition [2]: 6.13%
Inhibition [3]: -2.5%

C=C1CN(C)c2c(C#N)c(-c3ccccc3)c(C#N)c(=N)n21
Inhibition [1]: 8.43%
Inhibition [2]: -0.24%
Inhibition [3]: -51.34%

Cl.ClCCCCCN1CCCCC1
Inhibition [1]: 6.55%
Inhibition [2]: 2.45%
Inhibition [3]: -4.11%
